From the supplement of paper PMC6992640 come the findings set out here.

One assay concerns HCI01 (cells of a triple-negative basal-like breast cancer xenograft). The experiment in a line: cell viability of combination (% of vehicle); higher = less cytotoxic. The note with it: 1 µM; 72 h; partner dose: 10 nM. As to the method: (§1)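 PDX cells were treated for 72 h with each drug at 1 µM plus afatinib (10 nM; 1 µM for WHIM30). Luciferase viability is expressed as percent of vehicle.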
The subject of another assay is WHIM2 (cells of a triple-negative basal-like breast cancer xenograft). The assay is described as above. The conditions noted are these: 1 µM; 72 h; partner dose: 10 nM. The method, then:
as §1

Consider `CC(C)Nc1cc(-c2c[nH]c(C(=O)NC(CO)c3cccc(Cl)c3)c2)c(Cl)cn1` (centres undefined) + CN(C)C/C=C/C(=O)Nc1cc2c(Nc3ccc(F)c(Cl)c3)ncnc2cc1O[C@H]1CCOC1 [Afatinib], for which the results for the “cell viability of combination” value with HCI01 and in the assay with WHIM2 were 50.7 and 30.3, respectively.
For `CC1=CC(=O)c2ccccc2C1=O` [Menadione] + CN(C)C/C=C/C(=O)Nc1cc2c(Nc3ccc(F)c(Cl)c3)ncnc2cc1O[C@H]1CCOC1 [Afatinib], in that order: 55.8 and 50.2.
For `CN(C)CCOc1ccc(C(=C(CCCl)c2ccccc2)c2ccccc2)cc1.O=C(O)CC(O)(CC(=O)O)C(=O)O` [Toremifene Citrate] + CN(C)C/C=C/C(=O)Nc1cc2c(Nc3ccc(F)c(Cl)c3)ncnc2cc1O[C@H]1CCOC1 [Afatinib], in that order: 70.8 and 55.7.
For `CNC(=O)c1cc(Oc2ccc(NC(=O)Nc3ccc(Cl)c(C(F)(F)F)c3)c(F)c2)ccn1.Cl` [Regorafenib hydrochloride] + CN(C)C/C=C/C(=O)Nc1cc2c(Nc3ccc(F)c(Cl)c3)ncnc2cc1O[C@H]1CCOC1 [Afatinib], in that order: 52 and 43.3.
Consider `COc1cc2nccc(Oc3ccc(NC(=O)NC4CC4)c(Cl)c3)c2cc1C(N)=O` [Lenvatinib (E7080)] + CN(C)C/C=C/C(=O)Nc1cc2c(Nc3ccc(F)c(Cl)c3)ncnc2cc1O[C@H]1CCOC1 [Afatinib], for which the “cell viability of combination” value amounted to 40 in the assay on HCI01 and 32.5 in the assay on WHIM2.
For `C#Cc1cccc(Nc2ncnc3cc(OCCOC)c(OCCOC)cc23)c1.Cl` [Erlotinib Hydrochloride] + CN(C)C/C=C/C(=O)Nc1cc2c(Nc3ccc(F)c(Cl)c3)ncnc2cc1O[C@H]1CCOC1 [Afatinib], in that order: 47.7 and 37.5.
For `Nc1ncn(C2OC(CO)C(O)C2O)c(=O)n1` (centres undefined) [5-Azacytidine] + CN(C)C/C=C/C(=O)Nc1cc2c(Nc3ccc(F)c(Cl)c3)ncnc2cc1O[C@H]1CCOC1 [Afatinib], in that order: 53.5 and 48.9.
For `CCOc1cc2ncc(C#N)c(Nc3ccc(F)c(Cl)c3)c2cc1NC(=O)C=CCN(C)C` [Pelitinib (EKB-569)] + CN(C)C/C=C/C(=O)Nc1cc2c(Nc3ccc(F)c(Cl)c3)ncnc2cc1O[C@H]1CCOC1 [Afatinib], in that order: 72.1 and 22.1.
In the case of `CN(C)c1ccc(C(=C2C=CC(=[N+](C)C)C=C2)c2ccc(N(C)C)cc2)cc1.[Cl-]` [Crystal Violet] + CN(C)C/C=C/C(=O)Nc1cc2c(Nc3ccc(F)c(Cl)c3)ncnc2cc1O[C@H]1CCOC1 [Afatinib], the “cell viability of combination” value with HCI01 was found to be 45; in the assay on WHIM2, 28.4.
For `CC(C)COc1ccc(CNC(=O)N(Cc2ccc(F)cc2)C2CCN(C)CC2)cc1` [Pimavanserin] + CN(C)C/C=C/C(=O)Nc1cc2c(Nc3ccc(F)c(Cl)c3)ncnc2cc1O[C@H]1CCOC1 [Afatinib], in that order: 52.8 and 50.8.
For `Cl.Nc1ccn(C2OC(CO)C(O)C2O)c(=O)n1` (centres undefined) [Cytarabine hydrochloride] + CN(C)C/C=C/C(=O)Nc1cc2c(Nc3ccc(F)c(Cl)c3)ncnc2cc1O[C@H]1CCOC1 [Afatinib], in that order: 46.6 and 40.3.
Consider `COc1cccc2c1C(=O)c1c(O)c3c(c(O)c1C2=O)CC(O)(C(=O)CO)CC3OC1CC(N)C(O)C(C)O1` (centres undefined) [Doxorubicin] + CN(C)C/C=C/C(=O)Nc1cc2c(Nc3ccc(F)c(Cl)c3)ncnc2cc1O[C@H]1CCOC1 [Afatinib], for which the “cell viability of combination” value in the assay on HCI01 stood at 43.8; in the assay on WHIM2 it was 15.6.
